PubChem BioAssay AID687014 (The Scripps Research Institute Molecular Screening Center, 2013)
Hit rate of the full screen: of about 370,000 compounds, about 6,800 (1.8%) were called active. The sample holds actives, similar compounds and a random draw of the others, so the mix is not that of the screen. Values without a mark were called inactive.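 The calls were made as follows: active = activation above a cutoff set at the mean of all screened compounds plus 3 SD (cut at about 10% in these data); inactive = the rest.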

Tested on: Nuclear hormone receptor DAF-12 (Heterodera glycines), GAL4 fusion
Experiment: hgDAF-12 GAL4 fusion reporter activation – cell-based, luminescence, HEK293, UAS-luciferase, primary screen (AID 687014);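 also: 0% = DMSO wells and 100% = sodium butyrate wells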
Details: HEK293 GAL4-hgDAF12 UAS-luciferase reporter, agonist luminescence; at 6.8 µM; stronger effect = higher value; normalized to butyrate control

| Structure (SMILES) | activation |
| --- | --- |
| Clc1ccc(Cc2nnc(-c3cccs3)o2)cc1 | 12.7% (active) |
| Cc1cc(C(=O)CSc2nc(N)cc(=O)[nH]2)c(C)n1-c1cccc(F)c1 | -3.64% |
| O=C(OCC#CCSc1nnc(-c2ccco2)o1)c1ccc(F)cc1 | -3.04% |
| CCOC(=O)[C@]12CCCC=C1N(CCCOC)C(=O)[C@@H]2CC(=O)N1CCOCC1 | 0.45% |
| O=C(c1cc(COc2cccc(C(F)(F)F)c2)on1)N1CCSCC1 | -1.54% |
| Cc1nn(C(=O)c2ccoc2C)c(N)c1-c1ccccc1 | 12.5% (active) |
| C=CCNc1nc(Nc2ccc(Cl)cc2)nc(OC)n1 | 2.81% |
| O=C(CCCCCN1C(=O)C2C3C=CC(C3)C2C1=O)Nc1ccccn1 (configuration not stated) | 2.03% |
| O=C(COC(=O)c1cccc(Cl)c1)NC(=O)NCc1ccccc1 | 0.55% |
| O=C(c1cc(C2CCCCN2S(=O)(=O)c2ccccc2)on1)N1CCOCC1 (configuration not stated) | 1.09% |
| Nc1ccc2c(c1)C(O)c1ccc(Cl)cc1-2 (configuration not stated) | 2.17% |
| Cc1ccc(OCc2nnc(SC/C=C/c3ccccc3)n2Cc2ccco2)cc1 | -2.63% |
| C[C@H](C(=O)N(C)c1ccccc1)[C@@H](O)c1ccc(Cl)cc1 | 1.73% |
| Cc1cc(C)c(C#N)c(SCC(=O)NN2CC(=O)N(c3ccccc3F)CC2=O)n1 | -2.6% |
| CC1(c2ccc(Cl)cc2)NC(=O)N(CC(=O)c2ccc3c(c2)OCO3)C1=O (configuration not stated) | -1.6% |
| O=C(Nc1ccc(C2CC2(Cl)Cl)cc1)c1cccc([N+](=O)[O-])c1 (configuration not stated) | 14.5% (active) |
| Cn1cnc(C(F)(F)F)c1-c1ccc([N+](=O)[O-])cc1 | 0.97% |
| CCCCOCCCNC(=O)C[C@H]1C[C@@]2(C(=O)OC)C(=C[C@H](C(C)(C)C)O[C@@H]2C)N(CCc2ccc(OC)c(OC)c2)C1=O | -0.02% |
| O=C(Nc1cccc(Cl)c1Cl)c1ccccc1NC(=O)C1CC=CCC1C(=O)O (configuration not stated) | 5.07% |
| N#Cc1cccc(C(=O)NCC2CCN(C(=O)C(=O)c3cc4ccccc4o3)CC2)c1 | -0.57% |
| Cc1ccnc(Nc2nc3ccccc3s2)n1 | 21.9% (active) |
| COc1ccc(-c2c(NC(=O)c3ccco3)oc3ccc(Cl)cc3c2=O)cc1 | 0.05% |
| CN(CC(=O)Nc1ccc(Cl)cc1)C(=O)CNC(=O)c1ccc2ccccc2c1 | 12.3% (active) |
| O=C(NN1C(=O)C2C3C=CC(C4CC34)C2C1=O)c1ccc(Cl)cc1 (configuration not stated) | 0.35% |

| Structure (SMILES) | activation |
| --- | --- |
| O=C(CCl)NC1CCCCN(Cc2cccc(C(F)(F)F)c2)C1=O (configuration not stated) | -7.36% |
| O=C(NCCCN1CCOCC1)c1ccccc1NS(=O)(=O)c1ccc(F)cc1 | -1.36% |
| COc1ccc2nc(N3CCN(C(=O)c4ccc([N+](=O)[O-])o4)CC3)sc2c1 | -2.68% |
| COc1cccc(CNCc2ccc3c(c2)OCO3)c1 | -0.87% |
| Nn1c(SCC(=O)N2c3ccccc3Sc3ccccc32)nnc1-c1n[nH]c2c1CCC2 | -2.62% |
| CC(=O)NC(c1ccccc1)c1nc(-c2cccc(C(C)C)c2)cs1 (configuration not stated) | 1.94% |
| Cc1ccc(NC(=O)c2ccco2)cc1 | 13.3% (active) |
| CCn1c2ccccc2c2cc(NC(=O)CSc3nnc(-c4ccccc4)n3-c3ccc(C)cc3)ccc21 | 1.54% |
| O=C(NCCOc1ccccc1)c1ccccc1 | 14.6% (active) |
| O=C(NC1CC1)c1ccc(-c2ccccc2)cc1 | 9.69% |
| Cc1ccc2nc(-c3ccccc3)c(CC3CCCCC3)n2c1 | 15.8% (active) |
| Nc1ccccc1-c1nc2ccncc2[nH]1 | 3.95% |
| COc1ccc(/C=N/NC(=O)Cn2cc(C(F)(F)F)ccc2=O)cc1 | -5.01% |
| CC(=O)c1sc(N/N=C/c2ccc(C(C)C)cc2)nc1C | 14.4% (active) |
| O=C(CCc1ccccc1)Nc1nn[nH]n1 | 0.42% |
| N#CCC[C@H]1CC[C@]2(CCCN(Cc3ccc(Cl)cc3)C2)O1 | -2.81% |
| CCc1c(C)nc2cc(C)[nH]n2c1=O | -1.41% |
| COc1ccc(C2CC=C(C(=O)O)C(c3ccccc3F)N2S(=O)(=O)c2ccc(C)cc2)cc1OC (configuration not stated) | 3.93% |
| Cc1cccc(OCC(=O)Nc2ccc(C(=O)O)cc2NC(=O)COc2cccc(C)c2)c1 | -2.94% |
| CCc1ccc(C2=CC(=O)CC(C)(C)C2=O)cc1 | -0.49% |
| Cc1cc(Br)cn2c(Cc3ccccc3C(F)(F)F)c(-c3ccc(Cl)cc3)nc12 | 0.95% |
| Cc1nn(-c2ccccc2)c2[nH]c(C(F)(F)F)cc(=O)c12 | 0.5% |
| O=C(Nc1ccn(Cc2ccccc2F)n1)c1ccc(COc2ccc(Cl)cc2Cl)o1 | -5.91% |
